The term AC50 denotes the concentration giving half of the maximal activity seen. By IC50 is commonly meant the midpoint of a concentration-inhibition curve. For orientation: viability means a read-out of living cells in per cent, often relative to untreated cells.

Several values for one entry are separate records, joined by “and”; a condition that tells them apart may be missing. Identical values can stand only once. Records with an inconclusive call do not appear. A structure can be active in one record and inactive in another. Activity calls are given as the source filed them.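 The calls were made as follows, unless noted: active = normalized viability below 100% at a tested concentration; inactive = the rest.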

Experiment [1] in a line: viability loss in pontine glioma line – cell-based, SU-DIPG-XVII, MIPE5.0, CellTiter-Glo, qHTS, dose response (AID 1347060; cut-off not given, nearly all actives have AC50 up to about 26 µM;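 as to AC50: cells exposed to compound for 48 hours before viability readout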). The settings on record: CellTiter-Glo ATP luminescence. Background: In ATP-based viability assays light output follows the ATP content of the culture.
Experiment [2] is described as follows: viability loss in pontine glioma line – cell-based, JHH-DIPG-1, MIPE4.0, CellTiter-Glo, qHTS, dose response (AID 1347062; cut-off not given, nearly all actives have AC50 up to about 27 µM;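 as to AC50: cells exposed to compound for two days before readout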). The following applies: JHH-DIPG-1 viability, CellTiter-Glo ATP luminescence.
A short description of experiment [3]: viability loss in pontine glioma line – cell-based, SU-DIPG-IV, MIPE4.0, CellTiter-Glo, qHTS, dose response (AID 1347063; cut-off not given, nearly all actives have AC50 up to about 30 µM;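 also: compound exposure lasted 48 hours before the viability readout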). The settings on record: CellTiter-Glo ATP luminescence.
Experiment [4] can be described thus: viability loss in pontine glioma line – cell-based, SU-DIPG-XIII, MIPE5.0, CellTiter-Glo, qHTS, dose response (AID 1347064; cut-off not given, nearly all actives have AC50 up to about 23 µM;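 as to AC50: cells exposed to compound for 48 hours before the viability read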). The settings on record: CellTiter-Glo ATP luminescence.
The nature of experiment [5]: viability loss in pontine glioma line – cell-based, SU-DIPG-XXV, MIPE5.0, CellTiter-Glo, qHTS, dose response (AID 1347065; cut-off not given, nearly all actives have AC50 up to about 26 µM;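 also: cells exposed to compound for 48 hours before ATP readout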). The settings on record: CellTiter-Glo ATP luminescence.
Experiment [6] is described as follows: JHH-DIPG-1 glioma cell viability, MIPE5.0 library, CellTiter-Glo luminescence, qHTS (AID 1347067; cut-off not given, nearly all actives have AC50 up to about 26 µM;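 also: cells exposed to compound for 48 hours before readout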). The following applies: JHH-DIPG-1 glioma viability, CellTiter-Glo ATP luminescence.
Experiment [7] in a line: growth inhibition of DIPG cells – cell-based, MIPE5.0 library, qHTS (AID 1347068; cut-off not given, nearly all actives have IC50 up to about 30 µM;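 as to IC50: cells exposed to compound for 48 hours before viability readout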). The settings on record: SU-DIPG-XXV viability. In general terms: qHTS replaces the single test concentration by a dilution series.
Experiment [8] can be described thus: viability loss with induced miR-34 in A549 – imaging, A549 dox-inducible miR-34, nuclei and caspase counts, primary screen (AID 1347080;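 active = compounds whose cell count with miR-34 switched on is under 0.7 times the count with it off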). The following applies: A549 miR-34 inducible, Hoechst nuclei count, 48 h.
Experiment [9] in a line: compounds altering HSF1 focus formation in cells – imaging, Selleck Cancer Library (AID 1347162; in the data active = plate-normalised HSF1 focus index below about 0.46). The following applies: human cells, HSF1 nuclear foci imaging, at 10 µM; SSMD: measured here: HSF1 foci SSMD mean; cell count: measured here: cell number; plate-normalised HSF1 focus index: stronger effect = lower value.
The nature of experiment [10]: MELAS cybrid and Rieske KO viability enhancers – cell-based, MELAS cybrids, Rieske KO mouse fibroblasts, CellTiter-Glo, primary screen (AID 1508586;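 active = mean z-score across replicates of 1.96 or higher in either the MELAS or the Rieske mutant cell line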;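 also: z relative to plate mean and SD of compound and empty wells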). The following applies: low glucose.
Experiment [11] is described as follows: drug combination growth inhibition, ovarian cancer – cell-based, oncology-focused library, rucaparib conditional, profiling panel (AID 1508598). The settings on record: patient-derived ovarian cancer cells, CellTiter-Glo viability, 144 h, stronger effect = lower value.
Where [12] appears, read: stronger effect = lower value, cell number ratio, induced over uninduced.
The mark [13] stands for this setting: measured here: relative caspase fold change +Dox/-Dox.
Setting [14] is: measured here: total cells with miR-34 induction, stronger effect = lower value.
Setting [15] is: measured here: total cells without miR-34 induction.

Turning to `CN(c1ncccc1CNc1nc(Nc2ccc3c(c2)CC(=O)N3)ncc1C(F)(F)F)S(C)(=O)=O`, the AC50 in experiment [1] was 5.25 µM (active); in experiment [2], 5.9 µM (active); in [3], 4.18 µM (active); in experiment [4], 8.33 µM (active); in [5], 3.72 µM (active); in experiment [6] it was 8.33 µM (active). Besides, the IC50 in [7] was 11.8 µM (active). Moreover, the fold change in experiment [8] (setting [12]) was 0.847 (inactive) and 0.961 (inactive) and 0.946 (inactive); in [8] (setting [13]), 0.469 and 1.06 and 0.671. In addition, the cell count is 1490 and 1380 and 1080 in experiment [8] (setting [14]); 1760 and 1430 and 1140 in [8] (setting [15]); 4390 in experiment [9]. In experiment [9], the SSMD was -7.81. Further, in [9], the plate-normalised HSF1 focus index was 0.528 (inactive). For the same compound, the z-score in experiment [10] (MELAS cybrid survival, CellTiter-Glo 48 h, stronger effect = higher value) is -0.34 (inactive) and -0.161 (inactive) and 2.09 (active); in [10] (Rieske KO mouse fibroblast survival, CellTiter-Glo 72 h) it was -0.291 and -0.23 and -5.55. The viability is 100% (inactive) in experiment [11] (at 0.000305 µM, OCI-C5x cells, with rucaparib 10 µM, 100% = cells with rucaparib alone); 125% (inactive) in experiment [11] (at 0.000305 µM, OCI-C5x cells, without rucaparib); 105% (inactive) in experiment [11] (at 0.000305 µM, OCI-P5x cells, with rucaparib 20 µM, 100% = cells with rucaparib alone); 110% (inactive) in [11] (at 0.000305 µM, OCI-P5x cells, without rucaparib); 110% (inactive) in experiment [11] (at 0.00122 µM, OCI-C5x cells, with rucaparib 10 µM, 100% = cells with rucaparib alone); 111% (inactive) in experiment [11] (at 0.00122 µM, OCI-C5x cells, without rucaparib). The viability in experiment [11] (at 0.00122 µM, OCI-P5x cells, with rucaparib 20 µM, 100% = cells with rucaparib alone) is 110% (inactive); in experiment [11] (at 0.00122 µM, OCI-P5x cells, without rucaparib) it was 110% (inactive); in experiment [11] (at 0.00488 µM, OCI-C5x cells, with rucaparib 10 µM, 100% = cells with rucaparib alone), 106% (inactive); in experiment [11] (at 0.00488 µM, OCI-C5x cells, without rucaparib) it was 130% (inactive); in experiment [11] (at 0.00488 µM, OCI-P5x cells, with rucaparib 20 µM, 100% = cells with rucaparib alone) it was 99.2% (active); in [11] (at 0.00488 µM, OCI-P5x cells, without rucaparib) it was 108% (inactive). The viability is 115% (inactive) in [11] (at 0.0195 µM, OCI-C5x cells, with rucaparib 10 µM, 100% = cells with rucaparib alone); 122% (inactive) in [11] (at 0.0195 µM, OCI-C5x cells, without rucaparib); 106% (inactive) in [11] (at 0.0195 µM, OCI-P5x cells, with rucaparib 20 µM, 100% = cells with rucaparib alone); 106% (inactive) in experiment [11] (at 0.0195 µM, OCI-P5x cells, without rucaparib); 111% (inactive) in [11] (at 0.0781 µM, OCI-C5x cells, with rucaparib 10 µM, 100% = cells with rucaparib alone); 122% (inactive) in experiment [11] (at 0.0781 µM, OCI-C5x cells, without rucaparib). The viability in experiment [11] (at 0.0781 µM, OCI-P5x cells, with rucaparib 20 µM, 100% = cells with rucaparib alone) is 92.3% (active); in [11] (at 0.0781 µM, OCI-P5x cells, without rucaparib) it was 101% (inactive); in experiment [11] (at 0.313 µM, OCI-C5x cells, with rucaparib 10 µM, 100% = cells with rucaparib alone), 110% (inactive); in [11] (at 0.313 µM, OCI-C5x cells, without rucaparib), 119% (inactive); in experiment [11] (at 0.313 µM, OCI-P5x cells, with rucaparib 20 µM, 100% = cells with rucaparib alone), 90.8% (active); in [11] (at 0.313 µM, OCI-P5x cells, without rucaparib), 93.6% (active). Besides, the viability in experiment [11] (at 1.25 µM, OCI-C5x cells, with rucaparib 10 µM, 100% = cells with rucaparib alone) is 110% (inactive); in experiment [11] (at 1.25 µM, OCI-C5x cells, without rucaparib), 110% (inactive); in [11] (at 1.25 µM, OCI-P5x cells, with rucaparib 20 µM, 100% = cells with rucaparib alone), 76.7% (active); in experiment [11] (at 1.25 µM, OCI-P5x cells, without rucaparib), 73.3% (active); in [11] (at 5 µM, OCI-C5x cells, with rucaparib 10 µM, 100% = cells with rucaparib alone) it was 13% (active); in [11] (at 5 µM, OCI-C5x cells, without rucaparib) it was 19.1% (active). Besides, the viability in experiment [11] (at 5 µM, OCI-P5x cells, with rucaparib 20 µM, 100% = cells with rucaparib alone) was 33.5% (active); in [11] (at 5 µM, OCI-P5x cells, without rucaparib), 24.3% (active).

On to `Cc1cc(OCCCS(C)(=O)=O)cc(C)c1-c1cccc(COc2ccc3c(c2)OC[C@H]3CC(=O)O)c1`, for which the call in experiment [1], in experiment [2], in experiment [3], in experiment [4], in experiment [5] and in experiment [6] was inactive. In addition, the compound was classed as inactive in [7].

`O=C1NC(=O)/C(=C/c2ccc3c(c2)OC(F)(F)O3)S1`: the outcome in [1], in [2], in [3], in experiment [4], in experiment [5] and in experiment [6] was inactive. In addition, the result in [7] was inactive. In addition, the fold change in [8] (setting [12]) was 0.88 (inactive) and 0.952 (inactive); in experiment [8] (setting [13]), 1.16 and 0.645. Besides, the cell count is 8070 and 5980 in experiment [8] (setting [14]); 9160 and 6280 in experiment [8] (setting [15]).

For the origin of these results see PubChem BioAssay.
